This is a sample that favours compounds with a hit; in the whole collection about 6% have one here.
D1 PAM = Potentiators of Human D1 Dopamine Receptor: qHTS; D(1A) dopamine receptor (Homo sapiens), P21728; HEK293 TREx D1 cells, calcium flux, dopamine EC20 potentiation; potentiation, % at 10 µM; actives 0.036% (n = 360,000); in the data active means potentiation above about 30%; further: 0% is about no effect
D3 ag = qHTS of D3 Dopamine Receptor Agonist: qHTS; actives 0.58% (n = 410,000); max activation, %; D3R DiscoveRx beta-arrestin cells, luminescence, 90 min; D(3) dopamine receptor (Homo sapiens), P35462; in the data active means max activation above about 30%; further: 0% is about no effect
Target sequence (P35462 whole entry, looked up): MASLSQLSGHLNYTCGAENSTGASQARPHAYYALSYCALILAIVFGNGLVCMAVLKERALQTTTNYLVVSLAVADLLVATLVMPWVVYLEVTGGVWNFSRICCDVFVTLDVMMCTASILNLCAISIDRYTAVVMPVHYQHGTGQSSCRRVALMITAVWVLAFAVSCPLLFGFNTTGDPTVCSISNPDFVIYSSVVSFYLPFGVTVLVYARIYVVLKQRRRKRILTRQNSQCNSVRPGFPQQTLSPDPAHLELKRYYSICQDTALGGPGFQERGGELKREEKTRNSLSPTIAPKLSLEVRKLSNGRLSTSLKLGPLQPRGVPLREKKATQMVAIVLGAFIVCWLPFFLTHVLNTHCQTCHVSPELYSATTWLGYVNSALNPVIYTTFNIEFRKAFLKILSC
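Agonist mode: compounds and dopamine controls were applied to plated cells for 90 min at 37 degrees C after an overnight attachment at 1500 cells/well. Luminescent read-out followed 30 - 60 minutes at room temperature with DiscoveRx detection reagent.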
D3 antag = qHTS of D3 Dopamine Receptor Antagonist: qHTS; max response, negative = inhibition, %; D3R cells, DiscoveRx beta-arrestin luminescence, antagonist mode; active compounds read low; actives 2.5% (n = 360,000); in the data active means max response below about -50%; inconclusive means no clear call, values can overlap the other calls; further: on the % scale 0 is the no-effect control and ±100 the full control effect
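Cells expressing the human receptor were seeded at 1500 cells/well, incubated overnight at 37 degrees C in 5% CO2, then exposed to library compounds with dopamine controls for 90 minutes at 37 degrees C before luminescent detection.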
D1 antag = Antagonist of Human D 1 Dopamine Receptor: qHTS. D(1A) dopamine receptor (Homo sapiens), P21728. HEK293 TREx D1 cells, calcium flux, dopamine EC80; active compounds read low. activity change, negative = inhibition, % at 10 µM. actives 3.2% (n = 360,000). AID 504652, 2011; in the data active means activity change below about -30%; further: on the % scale 0 is the no-effect control and ±100 the full control effect
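Kinetic fluorescence of a calcium dye serves as the read-out. D1-expressing Hek293 Trex cells, induced overnight at 30 C, are exposed to compound for 180 s before an EC80 dopamine addition, then read 180 s further.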
D1 agonist = Allosteric Agonists of the Human D1 Dopamine Receptor: qHTS | D(1A) dopamine receptor (Homo sapiens), P21728 | HEK293 T-REx D1 cells, calcium flux, agonist mode | activation, % at 2 µM | actives 1% (n = 360,000); in the data active means activation above about 30%; further: 0% is about no effect
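Agonism was scored from calcium flux recorded over 180 s (1 read/s) after pintool compound addition, following a 10-cycle baseline. Cells were inducible force-coupled HEK293 TREx D1, plated overnight at 30 C and loaded with no-wash calcium dye.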
The depositor's hits bear a star; ? = inconclusive; / = no result given; ! = not active in a repeat.

SMILES	D1 PAM	D3 ag	D3 antag	D1 antag	D1 agonist
COc1ccc(CCN2C(=O)CN(C3CCCCCC3)C(=O)C2c2ccc(C)cc2)cc1OC (centres undefined)	1.7	2.6	/	10.8	-0.8
O=c1oc2c(CN3CCCCC3)c(O)ccc2cc1-c1nc2ccccc2[nH]1	-1.9	1.0	9.2	-17.8	136.0*
O=C(NCc1ccc(F)cc1)c1cnc(N2CCCCC2)c2ccccc12	-3.5	6.2	/	-1.6	-0.4
CCc1ccc(NC(=O)CSC2=Nc3ccccc3C3=NC(CC(=O)NCc4ccc5c(c4)OCO5)C(=O)N23)cc1 (centres undefined)	-2.5	-26.5	/	-7.2	3.6
CN(C)c1cc(NC(=O)CNC(C)(C)C)c(O)c2c1C[C@H]1C[C@H]3[C@H](N(C)C)C(=O)C(C(N)=O)=C(O)[C@@]3(O)C(=O)C1=C2O	/	8.4	/	/	/
O=C(CCCC(=O)OCC(=O)c1cccs1)Nc1ccc(Oc2ccccc2)cc1	-7.5	2.2	-3.5	-41.7*	19.2
O=C(Nc1ccccc1)N1CCC(n2c(=O)[nH]c3ccccc32)CC1	-2.8	0.6	-6.6	-8.7	0.7
CCNC(=O)NC1c2ccccc2CSc2ccccc21 (centres undefined)	/	-9.8	7.0	/	/
CC(C)OC(=O)CSc1nnc(-c2cccnc2)n1N	-5.4	7.0	-11.2	-30.6*	2.2
COc1cccc(-c2onc3ccc(C4(C)OCCO4)cc23)c1	-1.6	31.8*	26.7	9.2	0.5
O=c1oc2c(O)cccc2cc1-c1nc2ccccc2[nH]1	9.1	4.9	28.8	-4.6	408.4*
COc1c(Br)cc2c(C)c(C(=O)O)oc2c1Br	-4.5	32.7*	-14.8	6.6	0.9
OCc1ccccc1OCCCN1CCC(Cc2ccccc2)CC1	-5.5	-25.4	-66.0*	-39.2*	4.8
CCCCn1c(C)cc2c(c1=O)[C@H]1O[C@](CCCC)(Cc3c1ccc1ccccc31)O2	4.0	/	/	9.5	0.6
O=C(NCCc1ccccc1)c1nn(-c2ccc(F)cc2)nc1CO	4.0	-21.6	/	-5.4	-1.5
O=C1C(Cc2ccccc2)Nc2ncnc(N3CCOCC3)c2N1Cc1ccc(Cl)cc1 (centres undefined)	-0.1	-37.5	-101.7*!	-21.1	3.5
CCOc1ccccc1CNC(=O)CN1C(=O)CCn2nc(-c3cn(C)c4ccccc34)cc21	-0.7	-9.8	/	-2.2	-2.7
O=C(N/N=C\c1c(O)ccc2ccccc12)c1ccc(Cn2cccn2)o1	-2.7	7.9	4.9	-30.2*	28.7
Cc1ccccc1N(C(=O)c1snc(C(N)=O)c1N)C(C(=O)NC1CCCCC1)c1ccc(O)cc1 (centres undefined)	-5.8	2.0	3.6	10.1	5.0
CC(/C=N/Nc1nnc(C)c(=O)[nH]1)=C\c1ccccc1	14.4	-4.7	-23.4	5.7	7.2
O=C(N=C1SCC(=O)N1c1ccccc1Cl)c1ccco1	-12.9	3.6	39.8	-32.5*	7.1
CCOC(=O)C1=C(CNCc2ccccc2)NC(=O)NC1c1ccc(C)cc1 (centres undefined)	3.5	3.5	/	4.6	-1.0
COc1cccc(C(=O)NCCc2csc3nc(-c4ccccc4F)nn23)c1OC	3.5	8.2	/	5.5	0.0
CNC(=S)NC1CC2CCCC(C1)N2Cc1ccccc1OC (centres undefined)	-3.1	-36.6	-61.6*	-1.3	3.2
CCCNC(=O)NS(=O)(=O)c1cnccc1Sc1ccc(Cl)cc1	-2.9	-4.8	0.0	9.2	1.2
SMILES	D1 PAM	D3 ag	D3 antag	D1 antag	D1 agonist
CCC(=O)N1CCc2cc(S(=O)(=O)NC(Cc3ccccc3)C(=O)Nc3cccc(OC)c3)ccc21 (centres undefined)	-0.6	-1.9	/	7.2	0.0
Cc1ccc(CN2C(=O)C(CC(C)C)Nc3ncnc(N4CCN(c5ccccn5)CC4)c32)cc1 (centres undefined)	-5.2	-50.3	-88.4*	-2.3	2.9
CCCCCn1c(=N)c(S(=O)(=O)c2ccccc2)cc2c(=O)n3ccccc3nc21	-0.1	-5.0	/	-61.6*	1.2
COc1ccc2c(CNCc3cccs3)c(C(=O)O)n(Cc3ccccc3F)c2c1	12.7	-20.3	/	11.5	0.8
N#Cc1ccccc1OCC(=O)N1CCN(c2ccccc2F)CC1	-5.4	5.1	/	7.4	6.3
Cc1ccccc1OCCCCn1c(C2CC(=O)N(c3ccccc3Cl)C2)nc2ccccc21 (centres undefined)	-3.5	-9.5	/	-10.0	31.9*
COc1cc2c(C(=O)N3CCN(c4ccc(C)cc4)C(C)C3)cn(CC(C)C)c(=O)c2cc1OC (centres undefined)	0.3	5.1	/	0.1	0.1
CCN(CCO)c1ccc(N=Nc2cc(C)[nH]n2)cc1	1.2	-9.3	-51.6*	-4.9	-0.3
Cc1ccc([N+](=O)[O-])c(OCCN2CCc3ccccc3C2)c1	-22.1	15.3	-59.6*	-52.0*	2.4
CCC(NC(=O)Nc1cc(Cl)ccc1OC)c1c(-n2cccc2)sc2c1CCN(C)C2 (centres undefined)	-1.3	-17.3	/	-1.6	6.2
CCNC(=S)NC1CC2CCCC(C1)N2Cc1ccc(C)cc1 (centres undefined)	-6.5	-7.7	-117.9*	5.9	5.7
Cc1cc(Cl)c(S(=O)(=O)N2CCN(c3cccc(C)c3C)CC2)cc1OCC(N)=O	-6.4	-4.7	27.8	-12.9	2.4
O=C(Nc1ccc2c(c1)OCCO2)C(c1cc2ccccc2o1)N1CCN(C/C=C/c2ccccc2)CC1 (centres undefined)	/	-5.6	-110.9*	/	/
CC/C=C(\C(=O)N[C@@H]1C(=O)N2C(C(=O)OCOC(=O)C(C)(C)C)=C(COC(N)=O)CS[C@H]12)c1csc(N)n1	/	-29.5	/	/	/
CC(C)CC(NC(=O)C1CCC(C)CC1)C(=O)Nc1ccccc1F (centres undefined)	-4.2	3.8	3.0	10.2	1.5
COc1ccc(/C=C/CN2CCC(CO)(Cc3ccccc3Cl)CC2)cc1	3.1	-0.2	9.3	-0.5	109.5*
CCCCN(CC)c1nc(-c2ccccc2F)nc2ccccc12	-0.9	6.7	/	8.3	3.8
O=C(O)CCC(=O)N1CC=C(c2ccccc2)CC1	-4.2	-22.9	?	2.2	2.4
COc1ccc(-c2[nH]c3ccccc3c2SCCNC(=O)c2ccc(S(=O)(=O)N(C)C)cc2)cc1	2.2	2.3	/	9.7	0.9
CCOC(=O)c1ccc(NC(=O)Cn2cc(C(=O)c3ccc(Cl)cc3)c(=O)c3ccc(C)nc32)cc1	-2.8	0.8	/	-2.6	8.1
Cc1ccc(S(=O)(=O)N2CCN(Cc3nnc(-c4c(-c5ccccc5)noc4C)o3)CC2)cc1	/	-7.9	15.2	-41.7*	4.4
O=C(NNC(=O)c1cc(-c2ccncc2)nc2ccccc12)c1cccc(Cl)c1	-3.7	3.4	-1.1	-40.7*	3.1

Assay outcomes from PubChem.
